Here are results for 5 compounds from PubChem BioAssay.

The structures appear in SMILES notation. Activity calls are given as the source filed them.

The nature of assay [1]: binders of probe aFSTL3 on microarray, primary screen, stem cell growth factor project, biochemical, small-molecule microarray, fluorescence 635/667 (AID 1064).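 Note: measures binding of the biotinylated anti-FSTL3 antibody to printed compounds.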 The following applies: higher = more signal.
A short description of assay [2]: binders from COS7 lysate, DM2A8 probe, primary screen, torsin A project, cell lysate, small-molecule microarray, fluorescence 635/667 (AID 1065). To be noted: higher = more signal, COS7 lysate expressing mutant human TOR1A.
Assay [3] in a line: binders of probe aFGF2 on microarray, primary screen, stem cell growth factor project, biochemical, small-molecule microarray, fluorescence 635/667 (AID 1067).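 Note: measures binding of biotinylated aFGF2 protein to printed compounds on slides; z-score merges feature fluorescence and signal-to-noise across triplicate slides.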 The following applies: higher = more signal.
The nature of assay [4]: binders of probe aFGF10 on microarray, primary screen, stem cell growth factor project, biochemical, small-molecule microarray, fluorescence 635/667 (AID 1071).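 Note: score merges 667 nm spot intensity and signal to noise from triplicate slides.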 The following applies: higher = more signal.
In assay [5] the target is Neurogenic locus notch homolog protein 2 (Homo sapiens) (UniProt Q04721). Put plainly: Notch2 binders on small-molecule microarrays, primary screen, biochemical, small-molecule microarray, 635 nm fluorescence, stem cell growth factors (AID 1073). The following applies: Notch2 binding, higher = more signal.
In assay [6] the target is Pro-neuregulin-1, membrane-bound isoform (Homo sapiens) (UniProt Q02297). Put plainly: NRG1 binders on small-molecule microarrays, primary screen, psychiatric disease protein project, biochemical, small-molecule microarray, fluorescence 635/667 (AID 1075).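 Note: score combines 667 nm spot fluorescence with signal to noise.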 The following applies: NRG1 binding, 635 nm fluorescence, higher = more signal.
For assay [7], the system named is Neuregulin-1 EGF-like domain. Put plainly: binders of neuregulin-1 EGF-like domain, primary screen, biochemical, small-molecule microarray, 635 nm fluorescence (AID 1081).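 Note: binding of the protein to compounds printed on small-molecule microarray slides.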 To be noted: small-molecule microarray binding, higher = more signal.
The nature of assay [8]: FRG1 promoter luciferase signal modulators, primary screen, FRG1 inhibition for FSHD, cell-based, C2C12 myotubes, firefly/Renilla luciferase, luminescence (AID 1084). To be noted: higher = more signal, called active from +8 up or from −8 down.
A short description of assay [9]: binders of probe aFST on microarray, primary screen, stem cell growth factor project, biochemical, small-molecule microarray, fluorescence 635/667 (AID 1086).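 Note: score merges 667 nm fluorescence with signal-to-noise of each printed compound spot.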 The following applies: higher = more signal.
A short description of assay [10]: binders of probe aHhip on microarray, primary screen, stem cell growth factor project, biochemical, small-molecule microarray, fluorescence 635/667 (AID 1087).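 Note: score merges spot fluorescence at 667nm with spot signal to noise ratio.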 The following applies: higher = more signal.
The test system of assay [11] is PRMT1 (protein arginine N-methyltransferase 1). Put plainly: PRMT1 binders on small-molecule microarrays, primary screen, biochemical, small-molecule microarray, 635 nm fluorescence (AID 1088).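 Note: binding of Prmt1 protein to compounds spotted on small-molecule microarray slides.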 To be noted: small-molecule microarray binding, higher = more signal.
Assay [12] in a line: yeast growth modulation, basal conditions, primary screen, YJM789 clinical isolate, OD600, 24 h (AID 1089).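 Note: growth of clinical yeast isolate S. cerevisiae YJM 789 seeded 1000 cells per well; test concentration not given here.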 The following applies: S. cerevisiae YJM789 growth, higher = more signal, called active from +8 up or from −8 down.
Assay [13] in a line: fission yeast growth modulation, primary screen, strain 972, OD600, 24 h, no modulator (AID 1090).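 Note: basal condition with compound alone and no growth modifier present; test concentration not given here.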 The following applies: S. pombe 972 growth, higher = more signal, called active from +8 up or from −8 down.
Assay [14] is described as follows: S. cerevisiae growth modulation with rapamycin, primary screen, strain BY4716, OD600, 96 h (AID 1091). Note: test concentration not given here. To be noted: higher = more signal, called active from +8 up or from −8 down.
Assay [15] addresses Torsin-1A-interacting protein 2 (Homo sapiens) (UniProt Q8NFQ8). Put plainly: LULL1 binders on small-molecule microarray, primary screen, cell lysate, human LULL1 lysate, 635/667 nm fluorescence (AID 1092).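 Note: probe is lysate of COS7 cells overexpressing human LULL1; score merges per-feature 667 nm fluorescence with signal-to-noise.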 The following applies: hLULL1 lysate binding, 635 nm fluorescence, higher = more signal.
The nature of assay [16]: E. coli growth modulation, two-sided OD650, primary screen, E. coli filamentation project, strain DRC41, 24 h (AID 1093).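 Note: MC1000 strain lacking acrAB efflux and sulA so SOS filamentation is blocked; test concentration not given here.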 The following applies: OD650, 24 h, higher = more signal, called active from +8 up or from −8 down.
A short description of assay [17]: small-molecule microarray binders of probe aLefty2, primary screen, biochemical, biotinylated probe, 635/667 nm fluorescence (AID 1094).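 Note: score merges spot fluorescence near 667 nm with spot signal-to-noise ratio.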 The following applies: higher = more signal.
Assay [18] deals with Noggin (protein binding on small-molecule microarray). Put plainly: Noggin binders on small-molecule microarray, primary screen, biochemical, 635/667 nm fluorescence (AID 1095).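 Note: score merges 667 nm feature fluorescence with signal to noise over triplicate slides.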 To be noted: 635 nm fluorescence, higher = more signal.
Assay [19] has as its target Neurogenic locus notch homolog protein 3 (Homo sapiens) (UniProt Q9UM47). Put plainly: NOTCH3 binders on small-molecule microarray, primary screen, biochemical, 635/667 nm fluorescence (AID 1096). To be noted: NOTCH3 binding, 635 nm fluorescence, higher = more signal.
Assay [20] is described as follows: small-molecule microarray binders of probe aEGFR, primary screen, biochemical, biotinylated probe, 635/667 nm fluorescence (AID 1097).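 Note: probe is a biotinylated anti-EGFR antibody binding compounds printed on slides; score combines fluorescence near 667 nm and signal to noise of each spot.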 The following applies: higher = more signal.

Chain of Pro-neuregulin-1, membrane-bound isoform (Homo sapiens) (Q02297 whole entry, looked up, the tested form may be a part, canonical isoform): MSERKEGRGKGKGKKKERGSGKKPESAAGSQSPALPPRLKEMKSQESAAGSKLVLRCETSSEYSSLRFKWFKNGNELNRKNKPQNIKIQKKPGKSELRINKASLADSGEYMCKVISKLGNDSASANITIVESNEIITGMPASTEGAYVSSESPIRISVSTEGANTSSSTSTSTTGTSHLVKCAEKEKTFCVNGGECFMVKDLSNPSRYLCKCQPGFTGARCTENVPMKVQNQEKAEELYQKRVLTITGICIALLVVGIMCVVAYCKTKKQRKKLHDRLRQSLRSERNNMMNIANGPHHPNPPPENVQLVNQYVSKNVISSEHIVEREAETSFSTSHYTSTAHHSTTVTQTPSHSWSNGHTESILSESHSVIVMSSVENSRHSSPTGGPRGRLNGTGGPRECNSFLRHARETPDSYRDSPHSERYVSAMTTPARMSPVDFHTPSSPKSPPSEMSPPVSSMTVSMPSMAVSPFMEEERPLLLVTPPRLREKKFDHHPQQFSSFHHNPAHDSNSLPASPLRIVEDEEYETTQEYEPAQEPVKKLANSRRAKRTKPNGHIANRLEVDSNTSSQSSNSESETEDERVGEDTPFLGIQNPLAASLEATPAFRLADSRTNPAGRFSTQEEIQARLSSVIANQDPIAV
Chain of Neurogenic locus notch homolog protein 2 (Homo sapiens) (Q04721 whole entry, looked up, canonical isoform): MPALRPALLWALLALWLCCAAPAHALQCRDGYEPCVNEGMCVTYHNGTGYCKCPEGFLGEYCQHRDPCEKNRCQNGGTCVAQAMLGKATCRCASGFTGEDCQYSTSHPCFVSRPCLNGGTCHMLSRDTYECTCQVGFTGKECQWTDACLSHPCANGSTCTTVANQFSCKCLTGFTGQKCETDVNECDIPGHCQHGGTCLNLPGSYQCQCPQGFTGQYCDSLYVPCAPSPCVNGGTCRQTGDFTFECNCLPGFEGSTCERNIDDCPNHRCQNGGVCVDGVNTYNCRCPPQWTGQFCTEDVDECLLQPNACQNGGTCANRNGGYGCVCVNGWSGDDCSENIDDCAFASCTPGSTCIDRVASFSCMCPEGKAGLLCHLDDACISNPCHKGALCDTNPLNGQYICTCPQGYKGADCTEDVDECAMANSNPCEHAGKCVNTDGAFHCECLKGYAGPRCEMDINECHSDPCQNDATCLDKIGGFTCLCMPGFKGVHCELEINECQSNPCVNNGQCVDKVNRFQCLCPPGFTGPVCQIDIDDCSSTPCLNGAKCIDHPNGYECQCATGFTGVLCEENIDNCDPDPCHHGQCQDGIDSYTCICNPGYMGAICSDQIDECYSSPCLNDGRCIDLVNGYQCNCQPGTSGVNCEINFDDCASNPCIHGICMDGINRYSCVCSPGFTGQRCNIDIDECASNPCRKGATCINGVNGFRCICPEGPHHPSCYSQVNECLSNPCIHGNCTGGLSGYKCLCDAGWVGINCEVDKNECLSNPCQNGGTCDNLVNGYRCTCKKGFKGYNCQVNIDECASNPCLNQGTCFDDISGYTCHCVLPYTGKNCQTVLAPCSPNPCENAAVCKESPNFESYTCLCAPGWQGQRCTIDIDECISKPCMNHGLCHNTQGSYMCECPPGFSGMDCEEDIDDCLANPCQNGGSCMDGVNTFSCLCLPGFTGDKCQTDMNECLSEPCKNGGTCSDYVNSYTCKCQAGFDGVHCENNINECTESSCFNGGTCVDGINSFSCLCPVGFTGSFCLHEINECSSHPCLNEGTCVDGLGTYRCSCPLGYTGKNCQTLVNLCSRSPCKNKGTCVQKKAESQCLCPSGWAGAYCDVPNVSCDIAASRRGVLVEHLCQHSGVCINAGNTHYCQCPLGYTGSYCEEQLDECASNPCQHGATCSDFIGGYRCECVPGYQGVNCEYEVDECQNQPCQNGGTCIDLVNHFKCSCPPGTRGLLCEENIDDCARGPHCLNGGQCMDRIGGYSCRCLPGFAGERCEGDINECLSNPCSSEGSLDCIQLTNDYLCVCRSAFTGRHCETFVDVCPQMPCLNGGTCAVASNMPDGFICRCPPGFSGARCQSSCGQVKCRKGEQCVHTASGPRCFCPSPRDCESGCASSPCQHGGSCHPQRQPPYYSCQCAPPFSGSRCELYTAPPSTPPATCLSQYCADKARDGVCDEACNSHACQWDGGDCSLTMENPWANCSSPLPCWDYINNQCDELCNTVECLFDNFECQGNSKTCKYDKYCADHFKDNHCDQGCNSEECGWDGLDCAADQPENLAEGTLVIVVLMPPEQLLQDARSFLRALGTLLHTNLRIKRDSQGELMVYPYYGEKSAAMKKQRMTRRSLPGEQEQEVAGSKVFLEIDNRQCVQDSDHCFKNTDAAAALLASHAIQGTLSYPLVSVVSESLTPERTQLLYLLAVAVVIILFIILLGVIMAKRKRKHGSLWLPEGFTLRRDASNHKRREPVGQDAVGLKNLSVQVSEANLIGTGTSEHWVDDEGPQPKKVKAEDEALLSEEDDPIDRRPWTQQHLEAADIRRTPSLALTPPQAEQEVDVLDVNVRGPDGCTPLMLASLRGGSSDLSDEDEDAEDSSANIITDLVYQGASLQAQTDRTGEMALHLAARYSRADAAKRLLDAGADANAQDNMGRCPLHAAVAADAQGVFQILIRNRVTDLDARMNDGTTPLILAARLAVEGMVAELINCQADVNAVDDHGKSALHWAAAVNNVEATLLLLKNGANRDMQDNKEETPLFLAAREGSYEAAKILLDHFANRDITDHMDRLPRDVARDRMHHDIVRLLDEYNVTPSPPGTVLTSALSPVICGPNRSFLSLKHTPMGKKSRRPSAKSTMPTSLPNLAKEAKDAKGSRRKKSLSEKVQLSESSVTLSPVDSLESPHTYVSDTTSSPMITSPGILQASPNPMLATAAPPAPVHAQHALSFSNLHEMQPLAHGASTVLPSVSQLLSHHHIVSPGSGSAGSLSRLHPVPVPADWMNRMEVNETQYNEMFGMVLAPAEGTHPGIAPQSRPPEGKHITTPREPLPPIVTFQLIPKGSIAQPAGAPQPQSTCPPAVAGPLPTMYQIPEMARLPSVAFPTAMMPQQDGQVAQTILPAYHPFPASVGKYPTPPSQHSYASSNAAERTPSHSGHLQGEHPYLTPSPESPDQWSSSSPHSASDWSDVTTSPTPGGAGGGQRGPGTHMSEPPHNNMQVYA
Chain of Torsin-1A-interacting protein 2 (Homo sapiens) (Q8NFQ8 whole entry, looked up): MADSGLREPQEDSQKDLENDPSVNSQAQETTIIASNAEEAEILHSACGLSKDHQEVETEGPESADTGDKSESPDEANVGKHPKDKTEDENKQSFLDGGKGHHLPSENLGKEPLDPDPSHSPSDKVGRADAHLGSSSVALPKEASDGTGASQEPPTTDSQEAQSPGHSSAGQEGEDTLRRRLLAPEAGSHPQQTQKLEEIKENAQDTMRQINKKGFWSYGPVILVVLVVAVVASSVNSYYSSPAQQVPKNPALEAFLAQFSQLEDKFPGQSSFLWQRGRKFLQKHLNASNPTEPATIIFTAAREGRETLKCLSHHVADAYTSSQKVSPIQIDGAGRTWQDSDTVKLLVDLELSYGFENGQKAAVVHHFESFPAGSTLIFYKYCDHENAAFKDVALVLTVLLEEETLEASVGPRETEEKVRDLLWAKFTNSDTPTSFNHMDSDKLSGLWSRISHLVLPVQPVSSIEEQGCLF

With `C=C(COC)C(=O)CC[C@H](OC(=O)c1ccccc1-c1ccccc1C(=O)O)c1ccc(CO)o1`, the composite z-score in [1] was -0.326; in assay [2], -0.192; in assay [3], -0.128; in [4] it was 0.738; in assay [5], -0.532; in assay [6] it was 0.844. Moreover, the composite z-score in assay [7] is 1.33; in assay [9], -0.118; in assay [10] it was -0.0618; in assay [11], 1.56; in assay [15], 1.37; in assay [17], -0.216. Further, the figures for the composite z-score in assay [18], in [19] and in assay [20] were 0.757, 0.391 and -0.17, respectively. The z-score is -0.362 (inactive) in assay [8]; -1.91 (inactive) in assay [12]; 0.436 (inactive) in assay [13]; 0.526 (inactive) in [14]; 0.229 (inactive) in assay [16].

Take `CC(C)N1C(=O)c2ccccc2[C@](C)(C(=O)O)[C@@H]1c1ccc(CO)cc1`: the composite z-score in [1] is 0.513; in assay [2], -0.671; in assay [3] it was -0.0255; in assay [4], -0.0804; in [5], -0.663; in assay [6] it was 0.752. The composite z-score in assay [7] is -0.0487; in assay [9] it was 0.112; in [10], -0.0708; in assay [11], -0.0681; in assay [15], 1.32; in assay [17] it was -0.0395. The composite z-score in assay [18] is -0.615; in assay [19], -0.356; in assay [20], -0.256. Further, the z-score in [8] is 0.726 (inactive); in assay [12] it was -0.0219 (inactive); in assay [13] it was -0.751 (inactive); in assay [14] it was -1.16 (inactive); in assay [16] it was -0.156 (inactive).

With `O=C1c2ccccc2C(=O)C2CC([C@H]3Oc4ccccc4S(=O)(=O)N4CCC[C@@H]34)=CCC12` (stereo not given in full), the composite z-score is -0.253 in assay [1]; -0.0672 in assay [2]; -0.176 in [3]; -0.159 in assay [4]; 0.193 in assay [5]; 0.583 in assay [6]. The composite z-score in [7] was 0.449; in assay [9], -0.0883; in assay [10], 0.21; in [11], -0.739; in assay [15], -0.312; in [17], -0.116. For the same compound, the composite z-score is 0.162 in assay [18], -0.42 in assay [19] and -0.124 in assay [20]. Moreover, the z-score was -1.71 (inactive) in [8]; 0.151 (inactive) in [12]; -0.717 (inactive) in [13]; 0.388 (inactive) in assay [14]; 1.47 (inactive) in assay [16].

As to `O=C(Nc1cc(Br)ccc1C(=O)NCc1cccc(O)c1)c1ccccc1`, the composite z-score in assay [1] is -0.0036; in assay [2], 0.296; in assay [3], -0.0144; in assay [4], 0.478; in assay [5], 0.708; in assay [6], 1.95. In addition, the composite z-score in assay [7] was 1.15; in assay [9], 0.395; in assay [10] it was -0.318; in [11], 1.45; in assay [15], 2.5; in assay [17], -0.0291. Besides, the results for the composite z-score in assay [18], in [19] and in [20] were -0.0072, 0.275 and -0.0947, respectively. The z-score in assay [8] was -1.07 (inactive); in assay [12] it was 1.06 (inactive); in [13], -2.4 (inactive); in [14] it was 0.537 (inactive); in [16] it was 2.81 (inactive).

As for `COC(=O)[C@@]1(Cc2ccccc2)[C@H]2c3cc(C(=O)N(C)C)n(Cc4ccc(O)c(OC)c4)c3C[C@H]2CN1C(=O)c1ccccc1`, the composite z-score turned out to be 0.709 in [1]; 1.36 in assay [2]; 0.0487 in assay [3]; 0.523 in [4]; 1.56 in assay [5]; 0.934 in [6]. The composite z-score in [7] was 1.24; in [9] it was 1.91; in [10], 2.58; in assay [11], 1.18; in assay [15] it was 2.74; in assay [17] it was -0.0203. The composite z-score in assay [18] is -0.372; in assay [19] it was 0.895; in assay [20] it was 0.38. Besides, the z-score in [8] is 3.26 (inactive); in [12] it was 0.473 (inactive); in assay [13], -0.455 (inactive); in assay [14], 0.836 (inactive); in [16], 0.195 (inactive).
